Laboratory results reported in paper PMC7819943, “Rice protein-binding microarrays: a tool to detect cis-acting elements near promoter regions in rice”.
Over roughly 39,000 sequences, “fluorescence intensity (a.u.)” has its median near 4,300; the highest 2% begin near 39,000. The sample as a whole holds a higher share of the highest values than the screen did.

molecular target: T1, OsSMF1 (Oryza sativa, UniProt Q6ZLB0 1-436); assay: protein-binding microarray (RPBM); PBS, 2% BSA, 51.3 ng/ul salmon testes DNA, 50 uM zinc acetate, 200 nM TF, 25 C, 1 h; high values mean tight binding; settings: protein: recombinant; tags: N-terminal polyhistidine and DsRed monomer fusion (pET32a); chain copies: 2; label: CyDye5-dUTP incorporated in the synthesized complementary strand; 3' TTTTT single-stranded linker to array surface; dsDNA, one strand shown
T1 sequence: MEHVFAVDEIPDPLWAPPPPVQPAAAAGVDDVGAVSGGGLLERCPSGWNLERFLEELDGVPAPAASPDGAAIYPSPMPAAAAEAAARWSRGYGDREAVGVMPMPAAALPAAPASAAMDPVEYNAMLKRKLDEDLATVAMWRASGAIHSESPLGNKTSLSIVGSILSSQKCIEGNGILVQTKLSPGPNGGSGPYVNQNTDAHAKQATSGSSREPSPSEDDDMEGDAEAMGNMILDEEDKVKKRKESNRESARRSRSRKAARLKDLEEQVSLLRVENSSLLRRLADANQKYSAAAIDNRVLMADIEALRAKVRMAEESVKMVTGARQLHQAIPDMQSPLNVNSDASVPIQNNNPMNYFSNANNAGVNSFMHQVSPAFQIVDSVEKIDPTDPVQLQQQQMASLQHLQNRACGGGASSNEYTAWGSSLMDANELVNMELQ
Summary of the method: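 Per-feature fluorescence intensity (arbitrary units), read on an Axon 4000B scanner, is the binding signal. Transcription factors carrying an N-terminal polyhistidine tag and DsRed fusion were expressed in E. coli BL21-CodonPlus and purified on Ni–NTA. A custom Agilent array, made double-stranded by primer extension with Cy5-dUTP and blocked with 2% BSA, was incubated with 200 nM protein in PBS, 2% BSA, salmon testes DNA and 50 µM zinc acetate at 25 °C for 1 h and then washed.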

Sequence	binding signal
CCTAATTAATCCATAATTATCAAAAGTTTACTGTAGCATCCGGAGTCACCTAGTGCAG	27800 fluorescence intensity (a.u.)
GAGAGGAGGAAGACAGAGAGGAGAGATGAGATAGGATCAACGGAGTCACCTAGTGCAG	46200 fluorescence intensity (a.u.)
CCACCCACGGAGCCAGCTCACTACCACCGTTTGTCGCCTCCGGAGTCACCTAGTGCAG	4360 fluorescence intensity (a.u.)
GGCGGAGACGCGGGCGTGGCTCGGCGGCCTGCTAGTGTGACGGAGTCACCTAGTGCAG	3340 fluorescence intensity (a.u.)
AAACATCATATCAAATCTTTGGACATAGGTATAGAATATTCGGAGTCACCTAGTGCAG	8890 fluorescence intensity (a.u.)
CATCCATCCGGTCAAAGCAGCCGGCCACGTGGCGTGTCCCCGGAGTCACCTAGTGCAG	28100 fluorescence intensity (a.u.)
TACCACTATCGGAAGTTTTGGTTGTGACGTCCACAATTCCCGGAGTCACCTAGTGCAG	3760 fluorescence intensity (a.u.)
TTACTGCTACCTCCACTTCATGTTATAAGTTGTTTTACCTCGGAGTCACCTAGTGCAG	3480 fluorescence intensity (a.u.)
ATAATGAACAATTTCTTTCCAAGCTACATGTAGACCAGAGCGGAGTCACCTAGTGCAG	40100 fluorescence intensity (a.u.)
GCGCGTTGCTGCTGACTCCGGAGCAAAATCGAGCGAGCGCCGGAGTCACCTAGTGCAG	3360 fluorescence intensity (a.u.)
GAGCAGTAATGCGTGTGCGGCGATTGGCACGTGCATGGTGCGGAGTCACCTAGTGCAG	3780 fluorescence intensity (a.u.)
AAATAGAAAGCCCAAACGGATATTTCTTCCTGAGAGCCACCGGAGTCACCTAGTGCAG	35600 fluorescence intensity (a.u.)
GACGTGATAAAGAAGTTCAGATTTAGAAATAAATTTGAAGCGGAGTCACCTAGTGCAG	3820 fluorescence intensity (a.u.)
AGAAGACAACAGTGAGGAACTGAGGACACGTGTACTTGGACGGAGTCACCTAGTGCAG	12600 fluorescence intensity (a.u.)
CTTGTTTCACCTGTCATACACACGTTACGTCTTAGAGTCCCGGAGTCACCTAGTGCAG	5140 fluorescence intensity (a.u.)
GGATTGACGGGGACGCGGTGGTGGCGCCAACGGATGGACGCGGAGTCACCTAGTGCAG	6220 fluorescence intensity (a.u.)
GACGGCGCGGTCGACCCACCGTCTGCCACGTCAGCTTGCCCGGAGTCACCTAGTGCAG	50100 fluorescence intensity (a.u.)
ATTTATCATTATTAACTAATAATAACATTGATGTAATTAACGGAGTCACCTAGTGCAG	3400 fluorescence intensity (a.u.)
AAGCTAGTACAAGATGCGAAATGTCGTCAGATTCAGAGATCGGAGTCACCTAGTGCAG	3580 fluorescence intensity (a.u.)
TGTACACGCGCAGGGCGGCCCTGGCGTTGCTGACGTGGCGCGGAGTCACCTAGTGCAG	42500 fluorescence intensity (a.u.)
CGTGGCACTTAGCGATGAGTGCTGTCGTCAGTAGCAATCCCGGAGTCACCTAGTGCAG	4620 fluorescence intensity (a.u.)

Sequence	binding signal
GAATAGCTGCTTGTTAACTAGGGATTAGAGGTGGGGTTTTCGGAGTCACCTAGTGCAG	17400 fluorescence intensity (a.u.)
CATTCTCCTTCTCTCTCGTACGGCTAGAGGTTGAAGACGACGGAGTCACCTAGTGCAG	3760 fluorescence intensity (a.u.)
TCTCTTTCTTTATTTCTTTAAAATATATTTATAGTTGTCTCGGAGTCACCTAGTGCAG	3490 fluorescence intensity (a.u.)
GCCGAGAAGGCATCAACGGCACTGGCGAGGCCCTCTCAGCCGGAGTCACCTAGTGCAG	39600 fluorescence intensity (a.u.)
AGTAAATCCACATCAACAGCATTCTGTTGTTAACTCTGCCCGGAGTCACCTAGTGCAG	6820 fluorescence intensity (a.u.)
CCCTCCCTCCGCCTCCGCCCATCCAATTTCTTACCCCGTTCGGAGTCACCTAGTGCAG	3230 fluorescence intensity (a.u.)
CAGAGGCAAACGTACGTGGAGGCAGGAGGAGTGGTCACCGCGGAGTCACCTAGTGCAG	4440 fluorescence intensity (a.u.)
TTTTATCACATCGTTTTAATTTCAACCAAACTTTCAATTTCGGAGTCACCTAGTGCAG	32600 fluorescence intensity (a.u.)
TTTTAAGGGGCAAATCTTACCAACTTTTACTAGCGTGTCACGGAGTCACCTAGTGCAG	3680 fluorescence intensity (a.u.)
AATTGGGATCAAAGCCTTCATGTTCATAGCAAATCAAGAGCGGAGTCACCTAGTGCAG	45900 fluorescence intensity (a.u.)
ACGGGCTCGTCGAGCTGCTCTGGTGCAATGGCCACGTCATCGGAGTCACCTAGTGCAG	28400 fluorescence intensity (a.u.)
AGCTGGTGATGAGCAGCGTCACCAATTCTTCCTGGACGCCCGGAGTCACCTAGTGCAG	4190 fluorescence intensity (a.u.)
ACGGCGGGAACAATTGTGGGCGGTGGCCTTGGCCGAATCGCGGAGTCACCTAGTGCAG	55000 fluorescence intensity (a.u.)
AATATAATGGCCGCTCGCTGATGGGTGCGTCATGCACCCTCGGAGTCACCTAGTGCAG	4060 fluorescence intensity (a.u.)
ACATGTGTTCACGCGTGTGTATCTTCTACTCCCTCCGTTTCGGAGTCACCTAGTGCAG	43200 fluorescence intensity (a.u.)
CACTCCCATTCCCATCCTCCACATCCCGCGCCATCGACCTCGGAGTCACCTAGTGCAG	3400 fluorescence intensity (a.u.)
CAAGTCCAAGAGCACCATAAGCTAGTGACACATAGAGCCCCGGAGTCACCTAGTGCAG	4140 fluorescence intensity (a.u.)
TGCAGCGCCCTCAGCGTTTTGCGCTGCCGTGGCCATCACGCGGAGTCACCTAGTGCAG	4300 fluorescence intensity (a.u.)
AAGGTAGAGTCAAATAGAAGCTCTATATCATGTAGACACTCGGAGTCACCTAGTGCAG	3360 fluorescence intensity (a.u.)
TGGTATGAATGGATAATTTGTTTCTGTCTTATGTGTTGCTCGGAGTCACCTAGTGCAG	3150 fluorescence intensity (a.u.)
GTACAGCAGGAATCGCTGCTGGCGTCGCTTCGTCGGTTGTCGGAGTCACCTAGTGCAG	65100 fluorescence intensity (a.u.)
